Test results: PubChem BioAssay (NCI)
This is part of a sample that, as a whole, favours compounds with a hit. Of some 83,000 tested, about 20% had one in any assay.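 Testing used 96-well plates and a 48-hour single-concentration exposure. Example: -40 means 40% of the starting cells died.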 Activity calls are given as the source filed them. How the source made its calls: active means growth percent below 10; inactive means the rest.

Key:
Experiment in all cases: NCI-60 one-dose screen, 48 h (100 = growth as untreated, 0 = no growth, -100 = all killed)
Conditions in all cases: 10 µM
SK-MEL-2 melanoma = test system: SK-MEL-2 melanoma
EKVX NSCLC = test system: EKVX NSCLC
UO-31 renal = test system: UO-31 renal
TK-10 renal = test system: TK-10 renal
ACHN renal = test system: ACHN renal
CAKI-1 renal = test system: CAKI-1 renal
A498 renal = test system: A498 renal
CCRF-CEM leukemia = test system: CCRF-CEM leukemia
MOLT-4 leukemia = test system: MOLT-4 leukemia
SR leukemia = test system: SR leukemia
RPMI-8226 leukemia = test system: RPMI-8226 leukemia
OVCAR-8 ovarian = test system: OVCAR-8 ovarian
OVCAR-5 ovarian = test system: OVCAR-5 ovarian
OVCAR-4 ovarian = test system: OVCAR-4 ovarian
SK-OV-3 ovarian = test system: SK-OV-3 ovarian
IGROV1 ovarian = test system: IGROV1 ovarian
OVCAR-3 ovarian = test system: OVCAR-3 ovarian
HS 578T breast = test system: HS 578T breast
NCI/ADR-RES ovarian = test system: NCI/ADR-RES ovarian
SN12C renal = test system: SN12C renal

Measured: growth

O=S(=O)(Oc1ccc(-c2ccc3sccc3c2)cc1)c1ccccc1
inactive: SK-MEL-2 melanoma 111% | EKVX NSCLC 95.8% | UO-31 renal 97.7% | TK-10 renal 99.8% | ACHN renal 112% | CAKI-1 renal 87% | A498 renal 89.2% | CCRF-CEM leukemia 98.9% | MOLT-4 leukemia 91.7% | SR leukemia 105% | RPMI-8226 leukemia 107% | OVCAR-8 ovarian 106% | OVCAR-5 ovarian 97.3% | OVCAR-4 ovarian 103% | SK-OV-3 ovarian 107% | IGROV1 ovarian 107% | OVCAR-3 ovarian 110% | HS 578T breast 108% | NCI/ADR-RES ovarian 103%

O=C1c2c(c(=O)[nH]c3ccccc23)CCN1Cc1ccccc1
inactive: SK-MEL-2 melanoma 127% | EKVX NSCLC 92.4% | SN12C renal 97.4% | TK-10 renal 119% | ACHN renal 91.8% | A498 renal 110% | CCRF-CEM leukemia 100% | MOLT-4 leukemia 105% | SR leukemia 115% | RPMI-8226 leukemia 91.9% | OVCAR-8 ovarian 96.4% | OVCAR-5 ovarian 92.9% | OVCAR-4 ovarian 155% | SK-OV-3 ovarian 98.1% | OVCAR-3 ovarian 121% | HS 578T breast 119% | NCI/ADR-RES ovarian 98.6%

COC1=CC(=O)OC(c2ccc(OC)cc2)C1 (configuration not stated)
inactive: SK-MEL-2 melanoma 98.9% | EKVX NSCLC 96.1% | SN12C renal 99.3% | TK-10 renal 104% | ACHN renal 103% | CAKI-1 renal 85.8% | A498 renal 96.4% | CCRF-CEM leukemia 107% | MOLT-4 leukemia 101% | RPMI-8226 leukemia 111% | OVCAR-8 ovarian 105% | OVCAR-5 ovarian 106% | OVCAR-4 ovarian 106% | SK-OV-3 ovarian 117% | OVCAR-3 ovarian 103% | HS 578T breast 111% | NCI/ADR-RES ovarian 102%

CC1CCCC(C(=O)O)C1C(=O)O (configuration not stated)
inactive: SK-MEL-2 melanoma 93.4% | EKVX NSCLC 95.4% | UO-31 renal 92.7% | TK-10 renal 93.8% | ACHN renal 105% | CAKI-1 renal 97.2% | A498 renal 95.8% | CCRF-CEM leukemia 99.3% | MOLT-4 leukemia 77.6% | SR leukemia 98.9% | RPMI-8226 leukemia 94.1% | OVCAR-8 ovarian 94.4% | OVCAR-5 ovarian 99.8% | OVCAR-4 ovarian 103% | SK-OV-3 ovarian 90.4% | IGROV1 ovarian 106% | OVCAR-3 ovarian 110% | HS 578T breast 95.4% | NCI/ADR-RES ovarian 102%

CN(C)c1nc(N)c2nccnc2n1
inactive: SK-MEL-2 melanoma 97.9% | EKVX NSCLC 98.3% | SN12C renal 99.6% | TK-10 renal 104% | ACHN renal 105% | CAKI-1 renal 84.7% | A498 renal 93% | CCRF-CEM leukemia 114% | MOLT-4 leukemia 98.1% | RPMI-8226 leukemia 110% | OVCAR-8 ovarian 110% | OVCAR-5 ovarian 100% | OVCAR-4 ovarian 104% | SK-OV-3 ovarian 110% | OVCAR-3 ovarian 105% | HS 578T breast 105% | NCI/ADR-RES ovarian 99.2%

CC(C)N(CCOc1cccc(-c2nc3sccn3c2-c2ccnc(S(C)(=O)=O)n2)c1)C(C)C
inactive: SK-MEL-2 melanoma 109% | EKVX NSCLC 101% | SN12C renal 83.9% | UO-31 renal 89.8% | ACHN renal 93.7% | A498 renal 53.2% | CCRF-CEM leukemia 81% | MOLT-4 leukemia 84.3% | SR leukemia 64.3% | RPMI-8226 leukemia 37.7% | OVCAR-8 ovarian 79.2% | OVCAR-5 ovarian 115% | OVCAR-4 ovarian 64.5% | SK-OV-3 ovarian 85.7% | IGROV1 ovarian 94.7% | OVCAR-3 ovarian 90.6% | NCI/ADR-RES ovarian 89.5%

Cc1cc(Br)nnc1Br
inactive: SK-MEL-2 melanoma 123% | EKVX NSCLC 114% | SN12C renal 109% | TK-10 renal 124% | ACHN renal 108% | CAKI-1 renal 101% | CCRF-CEM leukemia 97.8% | MOLT-4 leukemia 93.4% | RPMI-8226 leukemia 122% | OVCAR-8 ovarian 115% | OVCAR-5 ovarian 105% | OVCAR-4 ovarian 113% | SK-OV-3 ovarian 101% | OVCAR-3 ovarian 112% | HS 578T breast 110% | NCI/ADR-RES ovarian 120%

CCOc1ccccc1/C=N\N=C(\N)N/N=C/c1ccccc1OCC
active: OVCAR-3 ovarian 7.41% | NCI/ADR-RES ovarian 3.57%
inactive: SK-MEL-2 melanoma 14.9% | EKVX NSCLC 64.8% | SN12C renal 45.2% | TK-10 renal 67.8% | ACHN renal 44.8% | CAKI-1 renal 37.2% | CCRF-CEM leukemia 16.9% | MOLT-4 leukemia 26.5% | RPMI-8226 leukemia 27.1% | OVCAR-8 ovarian 39.1% | OVCAR-5 ovarian 93.4% | OVCAR-4 ovarian 71.8% | SK-OV-3 ovarian 10.3%

O=C(O)COc1c(Cl)cc([N+](=O)[O-])cc1Cl
inactive: SK-MEL-2 melanoma 101% | EKVX NSCLC 102% | UO-31 renal 94.2% | TK-10 renal 99% | ACHN renal 106% | CAKI-1 renal 99.9% | A498 renal 97.5% | CCRF-CEM leukemia 92.5% | MOLT-4 leukemia 80.6% | SR leukemia 82.3% | RPMI-8226 leukemia 101% | OVCAR-8 ovarian 99.3% | OVCAR-5 ovarian 95.7% | OVCAR-4 ovarian 108% | SK-OV-3 ovarian 92.3% | IGROV1 ovarian 93.6% | OVCAR-3 ovarian 113% | HS 578T breast 105% | NCI/ADR-RES ovarian 108%

Nc1nc(N)c(N)c(Nc2ccc(CCO)cc2)n1
inactive: SK-MEL-2 melanoma 118% | EKVX NSCLC 91.9% | SN12C renal 100% | TK-10 renal 102% | ACHN renal 106% | A498 renal 92.8% | RPMI-8226 leukemia 95.3% | OVCAR-8 ovarian 105% | OVCAR-4 ovarian 112% | SK-OV-3 ovarian 110% | OVCAR-3 ovarian 107% | HS 578T breast 100%

COc1cc2cc(Oc3ccc(NC(=O)c4ccccc4)cc3)c(C)nc2cc1OC
inactive: SK-MEL-2 melanoma 59.5% | EKVX NSCLC 89.8% | UO-31 renal 81.4% | ACHN renal 80.8% | CAKI-1 renal 85.3% | A498 renal 89% | CCRF-CEM leukemia 101% | MOLT-4 leukemia 89.9% | SR leukemia 70.2% | RPMI-8226 leukemia 96.8% | OVCAR-8 ovarian 22.7% | OVCAR-5 ovarian 112% | OVCAR-4 ovarian 78.9% | SK-OV-3 ovarian 73.4% | IGROV1 ovarian 91.5% | OVCAR-3 ovarian 83.4% | HS 578T breast 57.1% | NCI/ADR-RES ovarian 81.3%

CC(C)C1=C(O)C2=C(C(=O)C1=O)[C@@]1(C)CCCC(C)(C)[C@@H]1CC2
inactive: SK-MEL-2 melanoma 97.7% | EKVX NSCLC 67.1% | TK-10 renal 81.5% | ACHN renal 59.6% | CAKI-1 renal 15% | CCRF-CEM leukemia 41.5% | MOLT-4 leukemia 44.2% | SR leukemia 48% | RPMI-8226 leukemia 55.2% | OVCAR-8 ovarian 70% | OVCAR-5 ovarian 108% | SK-OV-3 ovarian 95.5% | OVCAR-3 ovarian 61% | HS 578T breast 85% | NCI/ADR-RES ovarian 39.7%

COc1ccc2c(c1)C(=O)/C(=C/c1ncc([N+](=O)[O-])n1C)O2
inactive: CCRF-CEM leukemia 95.1% | RPMI-8226 leukemia 105%
active: SK-MEL-2 melanoma -52.1% | SN12C renal -11.5% | UO-31 renal -46.4% | TK-10 renal -37.9% | ACHN renal 9.55% | CAKI-1 renal -21.6% | A498 renal -35.5% | MOLT-4 leukemia -5.94% | SR leukemia 9.33% | OVCAR-8 ovarian -18.2% | OVCAR-5 ovarian 1.74% | OVCAR-4 ovarian -6.9% | SK-OV-3 ovarian -21.7% | IGROV1 ovarian -30.4% | OVCAR-3 ovarian -18% | NCI/ADR-RES ovarian -0.383%

COc1ccc(Nc2cnc3cc(NS(=O)(=O)c4ccc(C)cc4)ccc3n2)cc1
inactive: SK-MEL-2 melanoma 65.5% | SN12C renal 85.9% | UO-31 renal 59.3% | TK-10 renal 94.7% | ACHN renal 90.3% | CAKI-1 renal 61.5% | A498 renal 77.9% | MOLT-4 leukemia 57.5% | SR leukemia 30% | RPMI-8226 leukemia 106% | OVCAR-8 ovarian 82.1% | OVCAR-5 ovarian 95.9% | OVCAR-4 ovarian 86.5% | SK-OV-3 ovarian 88% | IGROV1 ovarian 65.5% | OVCAR-3 ovarian 79.8% | HS 578T breast 82.7% | NCI/ADR-RES ovarian 73.1%

COc1ccc([C@H]2[C@H](C(=O)Nc3cccnc3)c3ccccc3C(=O)N2c2ccccc2)cc1
inactive: SK-MEL-2 melanoma 86.2% | EKVX NSCLC 94.5% | UO-31 renal 99.5% | TK-10 renal 93% | ACHN renal 90.3% | CAKI-1 renal 93.7% | MOLT-4 leukemia 77.5% | SR leukemia 46.3% | OVCAR-8 ovarian 96.1% | OVCAR-5 ovarian 114% | OVCAR-4 ovarian 98.2% | SK-OV-3 ovarian 96.4% | IGROV1 ovarian 81.4% | OVCAR-3 ovarian 100% | HS 578T breast 71% | NCI/ADR-RES ovarian 97%

CC(=O)Nc1cc2c(cc1Cl)Cc1cc(Cl)ccc1-2
inactive: SK-MEL-2 melanoma 103% | EKVX NSCLC 12% | UO-31 renal 65.4% | TK-10 renal 86.4% | ACHN renal 88.2% | CAKI-1 renal 75.6% | MOLT-4 leukemia 103% | SR leukemia 80.1% | RPMI-8226 leukemia 111% | OVCAR-8 ovarian 88.2% | OVCAR-5 ovarian 83.7% | OVCAR-4 ovarian 83.9% | SK-OV-3 ovarian 96% | IGROV1 ovarian 72.4% | OVCAR-3 ovarian 103%

CC1=CC2C(C(O)CC3(C)C2CC(C)C32OCOC23COCO3)C2(C)C/C(=C/O)C(=O)C=C12 (configuration not stated)
active: ACHN renal 8.9% | CCRF-CEM leukemia -3.03% | MOLT-4 leukemia -32.8% | SR leukemia -38.8%
inactive: SK-MEL-2 melanoma 76.1% | EKVX NSCLC 48.8% | UO-31 renal 10.5% | TK-10 renal 42.7% | CAKI-1 renal 67.6% | OVCAR-8 ovarian 43.8% | OVCAR-5 ovarian 63.2% | OVCAR-4 ovarian 35.8% | SK-OV-3 ovarian 48.5% | IGROV1 ovarian 70.9% | OVCAR-3 ovarian 10.8% | HS 578T breast 83.4% | NCI/ADR-RES ovarian 17.3%

CN1C(=O)C2(Nc3cc(Cl)ccc3S2)c2cc(Cl)ccc21 (configuration not stated)
inactive: SK-MEL-2 melanoma 108% | EKVX NSCLC 79.2% | UO-31 renal 56.9% | TK-10 renal 125% | ACHN renal 92.3% | CAKI-1 renal 82.2% | A498 renal 73% | CCRF-CEM leukemia 71.6% | MOLT-4 leukemia 82.5% | RPMI-8226 leukemia 80.4% | OVCAR-8 ovarian 97.4% | OVCAR-5 ovarian 107% | OVCAR-4 ovarian 70.3% | SK-OV-3 ovarian 96.1% | IGROV1 ovarian 102% | OVCAR-3 ovarian 95.9% | HS 578T breast 91.1%
